High-throughput results: PubChem BioAssay, National Center for Advancing Translational Sciences (NCATS)
SARS PLpro yeast: inhibitors of SARS-CoV papain-like protease in yeast. S. cerevisiae expressing SARS-CoV PLpro, growth rescue. hit rate 0.19% among 330,000. Potency, µM (top dose mostly 32.9 µM), for inactives: top-dose activity, positive = growth rescue, hits mostly activators; calls by dose curve; also: potency is read from the fitted curve at half-maximal effect; 0% is about no effect; nearly all actives have a fitted effect of over 55% in size
NS1 function inh: blocks influenza NS1 protein function | Potency, µM (doses to about 46.1 µM), for inactives: at the top dose activity, positive = more growth | hit rate 0.4% among 270,000; calls by dose curve; also: potency is read from the fitted curve at half-maximal effect; actives are rising curves; nearly all actives have a fitted effect of over 50% in size
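OD600 was taken as the measure of yeast growth restored by compound in an NS1-expressing S. cerevisiae strain. Cells had been washed out of glucose medium and diluted 1:100 into galactose -URA medium, pH 6.0.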
CHX counter: counter-screen for Shiga toxin inhibitors: cycloheximide protein synthesis inhibition. hit rate 12% among 300,000. cell reporter, cycloheximide protein synthesis inhibition counterscreen. max response, %; in the data active = max response mostly above about 13%, no sharp cut-off; inactive = mostly below about 14%; also: read at 38.3 µM for the half of the compounds with a filed dose; 0% is about no effect
Shiga toxin inh: blocks Shiga toxin action in Vero cells; Vero cells, Shiga toxin protein synthesis inhibition reporter; AID 2315; hit rate 9.2% among 290,000; inhibition, % at 38.7 µM; in the data active = inhibition mostly above about 28%, no sharp cut-off; inactive = mostly below about 43%; also: 0% is about no effect
Pf growth 96h: inhibits malaria parasite growth, 96 h | AID 504834 | hit rate 6.9% among 320,000 | P. falciparum luciferase reporter growth, 96 h | Potency, µM (doses to about 28.7 µM), for the others: top-dose activity change, negative = inhibition, usual class: inhibitors; also: potency is read from the fitted curve at half-maximal effect; % is scaled to controls: 0 for no effect and ±100 for the full control effect
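P. falciparum expressing integrated firefly luciferase, in erythrocytes at 2% hematocrit, 0.05% parasitemia, incubated with compounds 96 h at 37 C, 5% CO2. Growth inhibition read as loss of luminescence; two-generation exposure targets delayed-death apicoplast inhibitors.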
Pf growth 48h: inhibits P. falciparum growth in the first generation, 48 h; P. falciparum luciferase growth in erythrocytes, 48 h; Potency, µM (series often up to 28.7 µM), for inactives: top-dose activity change, negative = inhibition, most hits filed as inhibitors; hit rate 5.9% among 310,000; AID 504832; also: potency is read from the fitted curve at half-maximal effect; % is scaled to controls: 0 for no effect and ±100 for the full control effect
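Erythrocytes infected with P. falciparum carrying an integrated firefly luciferase reporter (2% hematocrit, 0.1% parasitemia final) were exposed to compounds in RPMI 1640 with 0.5% Albumax at 37 C, 5% CO2. Growth inhibition was scored as reduced luminescence.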
* marks the source's active call; other numbers are inactive results; i = inactive; ? = inconclusive; / = not tested or not shown; [ ] = another dose, or the depositor's remark. An excerpt weighted towards active compounds, which were near 21% of everything screened. Unless noted, calls follow the shape of the dose curve; as a rule, active = well fitted inhibition curve with a large enough effect; inconclusive = small, poorly fitted or top-dose-only effect, or another doubt; inactive = no such curve, though single readings can be large or run the other way.

SMILES	SARS PLpro yeast	NS1 function inh	CHX counter	Shiga toxin inh	Pf growth 96h	Pf growth 48h
CC(C)CC(=O)NC(=S)Nc1ccc(N2CCN(C(=O)c3cccs3)CC2)cc1	1%	9%	-2	13	?	10µM*
CC(OC(=O)c1ccc2c(=O)n3c(nc2c1)CCC3)C(=O)Nc1ccc(C(N)=O)cc1 (stereo not drawn)	2%[6.58 µM]	/	/	/	2%	45%
Cc1ccc(C)c(S(=O)(=O)Nc2ccccc2C(=O)Nc2ccccc2N2CCOCC2)c1	-3%	23%	-3	-12	/	?
COc1ccc2[nH]c(S(=O)Cc3ncc(C)c(OC)c3C)nc2n1 (stereo not drawn)	/	/	/	/	8.5µM*	9.5µM*
CN(C)Cc1cc(CCNC(=O)c2ccc(Cl)cc2)ccc1O	3%	?	2	2	51%	?
COCC1CCN(Cc2nc(-c3ccc4c(c3)OCO4)no2)C1 (stereo not drawn)	1%	4%	39*	67*	-14%	71%
O=C(NCCc1cnc[nH]1)c1ccc(-c2ccccc2)cc1	1%	-1%	30*	55*	36%	30%
Cc1ccc(S(=O)(=O)N2c3cc(C)ccc3OCC2C(C)(C)C)cc1 (stereo not drawn)	-31%	-36%	12	3	?	13µM*
Cc1cc2c(cc1C)CN(c1ccccc1)C2	-1%	3%	48*	66*	?	2%
FC(F)(F)c1ccnc(NCc2ccco2)n1	3%	4%	0	-1	9%	15%
COc1ccc(C(C(=O)NC2CCCCC2)N(Cc2cccs2)C(=O)Cc2c[nH]c3ccccc23)cc1 (stereo not drawn)	-1%	20%	-1	-4	46%	?
Cc1ccccc1-c1nc2cc(Cl)ccc2c(=O)o1	-1%	7%	7	2	25%	18%
O=C(O)CC[C@@]1(c2ccccc2)NC(=O)NC1=O	/	-1%	/	/	/	/
CC/C(=N\Nc1ccccc1[N+](=O)[O-])c1ccc(O)cc1	-2%	-6%	23*	58*	-10%	24%
CCOC(=O)N1CCN(S(=O)(=O)c2ccc(C(=O)Nc3nc4c(s3)CC(C)CC4)cc2)CC1 (stereo not drawn)	-6%	7%	-4	-28	1%	?
COC(=O)C1=C(C(=O)OC)[C@@H]2N(Cc3ccccc3)c3ccccc3[C@@]23C[C@@H](C(=O)OC)N(C(=O)CC(C)C)C3=N1	2%	2%	10	18	4.7µM*	4.1µM*
CSc1nsc(SCc2ccc(F)cc2)n1	-6%	18%[9.22 µM]	13*	8	/	12%
Cc1cccnc1NC(=O)C1CCCN(S(=O)(=O)c2ccc3c(c2)oc(=O)n3C)C1 (stereo not drawn)	0%	10%	-5	-7	2%	/
CCC1CCCCN1CCCNC(=O)c1ccc(CS(=O)(=O)c2ccccc2OC)o1 (stereo not drawn)	-5%	-8%	2	-3	12%	16%
COc1ccccc1Cn1nnc2c(=O)[nH]c(C3CCN(C(=O)c4ccc(F)cc4)CC3)nc21	6%	3%	10	-19	-21%	12µM*
CC1(C)CC(N=c2cc(-c3ccccc3)oc3ccc(Cl)cc23)CC(C)(C)N1	-5%	/	10	-14	?	?
Cn1c(=O)c2cc(S(=O)(=O)NCCC(=O)NCCC3=CCCCC3)ccc2n(C)c1=O	2%	-7%	-4	-17	/	?
O=C(c1cccs1)N1CCOCC1	-1%	2%	-1	16	21%	0%
CC(Sc1nnnn1-c1ccccc1)C(=O)Nc1ccc(N2CCN(C)CC2)cc1 (stereo not drawn)	5%	-4%	-2	56	22%	-2%
Cc1ccc(CNC(=O)CN(C)S(=O)(=O)c2cccc3nsnc23)cc1	?	13%	-1	-8	48%	-7%
SMILES	SARS PLpro yeast	NS1 function inh	CHX counter	Shiga toxin inh	Pf growth 96h	Pf growth 48h
CC1C=CCC2C(=O)N(c3ccccc3OC(=O)c3ccco3)C(=O)C12 (stereo not drawn)	0%	2%	-2	-35	-9%	40%
COc1ccc(N2C(=O)c3ccccc3NC23CCCCC3)cc1	0%	-7%	26*	52	187%	134%
O=C(C1=C[C@H](c2csc3ccccc23)C[C@H](OCCCCO)O1)N1CCN(Cc2ccccc2)CC1	-2%	-8%	-2	-1	2.3µM*	3.7µM*
O=C(Nc1cnn(Cc2ccc(F)cc2)c1)c1noc2c1CCCC2	-5%	/	45*	152*	?	133%
COC(=O)C1=C(C(=O)OC)[C@@H]2N(C)c3ccccc3[C@@]23C[C@@H](CO)N(C(=O)NCCBr)C3=N1	1%	-8%	-3	-12	?	9.3µM*
COc1ccc(-c2nc3ccccc3c(=O)n2CCOc2cccc(C)c2C)cc1	-4%	-3%	4	-6	-19%	6%
CC(C)c1nc2sc3c(NCc4ccccc4)ncnc3c2c2c1COC(C)(C)C2	-1%	9%	1	-1	9.3µM*	/
CN1CCN(CCCNC(=O)c2ccc(/C=C3\Oc4ccccc4N(Cc4ccccc4F)C3=O)cc2)CC1	-18%	-3%	-7	-3	4%	?
Cc1ccccc1Nc1nnc(SCC(=O)Nc2ccccc2[N+](=O)[O-])s1	-2%	?	28*	45*	?	24%
Cc1ccc(O)c(CN2CCN(c3ccccc3)CC2)c1	-1%	-6%	-2	11	90%	2.6µM*
O=C(CC1SC(N2CCOCC2)=NC1=O)Nc1ccccc1Cl (stereo not drawn)	4%	/	/	/	5%	31%
O=[N+]([O-])c1ccccc1OCCCN1CCc2ccccc2C1	0%	9%	9.9*	27	-100%	-8%
COc1cccc(NC(=S)NNC(=O)c2c([N+](=O)[O-])c(C)nn2C)c1	-17%	-4%	-2	16	0%	15%
O=C(CSCc1ccccc1F)NCc1ccc(F)cc1	-2%	/	43*	55	?	60%
Cc1ccc(SCc2ccc(C(=O)Nc3ccccc3C(=O)NC(C)C)cc2)cc1	-21%	9%	-2	2	423%	-5%
COc1cccc(/C=N/NC(=O)c2ccc3nc[nH]c3c2)c1O	0%	-1%	0	31	-28%	?
COCCN1CN(S(=O)(=O)c2ccccc2)c2nc3ccccc3nc21	1%	-32%	5	7	-42%	-13%
O=C(Nc1ccc2nc3n(c(=O)c2c1)CCCC3)c1cccc([N+](=O)[O-])c1	28%	13%	9	36	?	11%
COc1ccc(CN2CCNC(=O)C2CC(=O)NC2CCCCC2)c(OC)c1 (stereo not drawn)	28%	-9%	-2	-2	9.3µM*	-17%
COc1ccccc1C(=O)NCCC(=O)OCC(=O)Nc1ccc(S(N)(=O)=O)cc1	0%	/	/	/	13%	17%
Cc1cccc(OCC(=O)Nc2nnn(C)n2)c1C	8%	-1%	5	8	-24%	-4%
CNC(=O)C1(C(F)(F)F)CC(CCCO)CCCO1 (stereo not drawn)	/	/	6	-7	/	/
COc1ccc(CCNC(=O)C(=O)NCCOc2ccccc2)cc1OC	3%	-27%	1	-10	-6%	-4%
CCC(=O)NCCCNc1nc2c(C)cccc2cc1C#N	-5%	/	10	-4	3%	24%
O=C(CCNC(=O)C1CCN(S(=O)(=O)c2ccccc2)CC1)NCc1ccc(Cl)cc1Cl	6%	-24%	0	-4	?	16%
CCC12C(=O)C(CC)(C(c3ccccc3)=C1c1ccccc1)[C@@H]1C(=O)N(c3ccc(C)cc3)C(=O)C12 (stereo partly drawn)	7%	7%	6	-6	?	?
